Measured values as given in PubChem BioAssay.
The source made the active and inactive calls.

Experiments:
[1] = tested on: PRMT1 (protein arginine N-methyltransferase 1); experiment: small molecules binding arginine methyltransferase PRMT1 – biochemical, small-molecule microarray, 635 nm fluorescence, primary screen (AID 1088); details: higher = more signal;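 also: binding of Prmt1 protein to compounds spotted on small-molecule microarray slides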
[2] = growth effects on S. cerevisiae YJM789 – YJM789 clinical isolate, OD600, 24 h, basal, primary screen (AID 1089); details: higher = more signal, called active from +8 up or from −8 down;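 also: growth of clinical yeast isolate S. cerevisiae YJM 789 seeded 1000 cells per well; test concentration not given here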
[3] = S. pombe growth modifiers, basal conditions – strain 972, OD600, 24 h, no modulator, primary screen (AID 1090);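 also: basal condition with compound alone and no growth modifier present; test concentration not given here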; details: S. pombe 972 growth, higher = more signal, called active from +8 up or from −8 down
[4] = budding yeast growth modifiers under rapamycin – strain BY4716, OD600, 96 h, primary screen (AID 1091); also: test concentration not given here; details: S. cerevisiae BY4716 + rapamycin, higher = more signal, called active from +8 up or from −8 down
[5] = target: Torsin-1A-interacting protein 2 (Homo sapiens) (UniProt Q8NFQ8); experiment: small molecules binding lysate-expressed LULL1 – cell lysate, human LULL1 lysate, 635/667 nm fluorescence, primary screen (AID 1092); details: small-molecule microarray, hLULL1 lysate binding, 635 nm fluorescence; higher = more signal;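 also: probe is lysate of COS7 cells overexpressing human LULL1; score merges per-feature 667 nm fluorescence with signal-to-noise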
Chain of Torsin-1A-interacting protein 2 (Homo sapiens) (Q8NFQ8 whole entry, looked up): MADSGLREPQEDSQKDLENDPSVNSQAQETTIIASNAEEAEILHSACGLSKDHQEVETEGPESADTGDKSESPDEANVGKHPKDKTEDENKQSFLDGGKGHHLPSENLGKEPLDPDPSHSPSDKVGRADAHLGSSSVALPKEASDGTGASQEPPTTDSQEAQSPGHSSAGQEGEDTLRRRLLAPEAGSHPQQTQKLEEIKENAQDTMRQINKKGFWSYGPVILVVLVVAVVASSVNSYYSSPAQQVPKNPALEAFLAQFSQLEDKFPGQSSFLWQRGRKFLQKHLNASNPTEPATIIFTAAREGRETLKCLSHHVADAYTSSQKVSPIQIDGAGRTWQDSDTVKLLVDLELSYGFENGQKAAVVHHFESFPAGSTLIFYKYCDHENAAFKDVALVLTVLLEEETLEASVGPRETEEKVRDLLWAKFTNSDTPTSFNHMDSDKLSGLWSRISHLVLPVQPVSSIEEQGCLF

[6] = optical density change of DRC41 E. coli – strain DRC41, OD650, 24 h, E. coli filamentation project, primary screen (AID 1093);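 also: MC1000 strain lacking acrAB efflux and sulA so SOS filamentation is blocked; test concentration not given here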; details: E. coli DRC41 growth, higher = more signal, called active from +8 up or from −8 down
[7] = probe aLefty2 binding to arrayed compounds – biochemical, biotinylated probe, 635/667 nm fluorescence, primary screen (AID 1094); details: small-molecule microarray, higher = more signal;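 also: score merges spot fluorescence near 667 nm with spot signal-to-noise ratio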
[8] = tested on: Noggin (protein binding on small-molecule microarray); experiment: small molecules binding Noggin protein – biochemical, 635/667 nm fluorescence, primary screen (AID 1095); details: 635 nm fluorescence, higher = more signal;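 also: score merges 667 nm feature fluorescence with signal to noise over triplicate slides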
[9] = target: Neurogenic locus notch homolog protein 3 (Homo sapiens) (UniProt Q9UM47); experiment: small molecules binding NOTCH3 protein – biochemical, 635/667 nm fluorescence, primary screen (AID 1096); details: small-molecule microarray, 635 nm fluorescence, higher = more signal
Chain of Neurogenic locus notch homolog protein 3 (Homo sapiens) (Q9UM47 whole entry, looked up): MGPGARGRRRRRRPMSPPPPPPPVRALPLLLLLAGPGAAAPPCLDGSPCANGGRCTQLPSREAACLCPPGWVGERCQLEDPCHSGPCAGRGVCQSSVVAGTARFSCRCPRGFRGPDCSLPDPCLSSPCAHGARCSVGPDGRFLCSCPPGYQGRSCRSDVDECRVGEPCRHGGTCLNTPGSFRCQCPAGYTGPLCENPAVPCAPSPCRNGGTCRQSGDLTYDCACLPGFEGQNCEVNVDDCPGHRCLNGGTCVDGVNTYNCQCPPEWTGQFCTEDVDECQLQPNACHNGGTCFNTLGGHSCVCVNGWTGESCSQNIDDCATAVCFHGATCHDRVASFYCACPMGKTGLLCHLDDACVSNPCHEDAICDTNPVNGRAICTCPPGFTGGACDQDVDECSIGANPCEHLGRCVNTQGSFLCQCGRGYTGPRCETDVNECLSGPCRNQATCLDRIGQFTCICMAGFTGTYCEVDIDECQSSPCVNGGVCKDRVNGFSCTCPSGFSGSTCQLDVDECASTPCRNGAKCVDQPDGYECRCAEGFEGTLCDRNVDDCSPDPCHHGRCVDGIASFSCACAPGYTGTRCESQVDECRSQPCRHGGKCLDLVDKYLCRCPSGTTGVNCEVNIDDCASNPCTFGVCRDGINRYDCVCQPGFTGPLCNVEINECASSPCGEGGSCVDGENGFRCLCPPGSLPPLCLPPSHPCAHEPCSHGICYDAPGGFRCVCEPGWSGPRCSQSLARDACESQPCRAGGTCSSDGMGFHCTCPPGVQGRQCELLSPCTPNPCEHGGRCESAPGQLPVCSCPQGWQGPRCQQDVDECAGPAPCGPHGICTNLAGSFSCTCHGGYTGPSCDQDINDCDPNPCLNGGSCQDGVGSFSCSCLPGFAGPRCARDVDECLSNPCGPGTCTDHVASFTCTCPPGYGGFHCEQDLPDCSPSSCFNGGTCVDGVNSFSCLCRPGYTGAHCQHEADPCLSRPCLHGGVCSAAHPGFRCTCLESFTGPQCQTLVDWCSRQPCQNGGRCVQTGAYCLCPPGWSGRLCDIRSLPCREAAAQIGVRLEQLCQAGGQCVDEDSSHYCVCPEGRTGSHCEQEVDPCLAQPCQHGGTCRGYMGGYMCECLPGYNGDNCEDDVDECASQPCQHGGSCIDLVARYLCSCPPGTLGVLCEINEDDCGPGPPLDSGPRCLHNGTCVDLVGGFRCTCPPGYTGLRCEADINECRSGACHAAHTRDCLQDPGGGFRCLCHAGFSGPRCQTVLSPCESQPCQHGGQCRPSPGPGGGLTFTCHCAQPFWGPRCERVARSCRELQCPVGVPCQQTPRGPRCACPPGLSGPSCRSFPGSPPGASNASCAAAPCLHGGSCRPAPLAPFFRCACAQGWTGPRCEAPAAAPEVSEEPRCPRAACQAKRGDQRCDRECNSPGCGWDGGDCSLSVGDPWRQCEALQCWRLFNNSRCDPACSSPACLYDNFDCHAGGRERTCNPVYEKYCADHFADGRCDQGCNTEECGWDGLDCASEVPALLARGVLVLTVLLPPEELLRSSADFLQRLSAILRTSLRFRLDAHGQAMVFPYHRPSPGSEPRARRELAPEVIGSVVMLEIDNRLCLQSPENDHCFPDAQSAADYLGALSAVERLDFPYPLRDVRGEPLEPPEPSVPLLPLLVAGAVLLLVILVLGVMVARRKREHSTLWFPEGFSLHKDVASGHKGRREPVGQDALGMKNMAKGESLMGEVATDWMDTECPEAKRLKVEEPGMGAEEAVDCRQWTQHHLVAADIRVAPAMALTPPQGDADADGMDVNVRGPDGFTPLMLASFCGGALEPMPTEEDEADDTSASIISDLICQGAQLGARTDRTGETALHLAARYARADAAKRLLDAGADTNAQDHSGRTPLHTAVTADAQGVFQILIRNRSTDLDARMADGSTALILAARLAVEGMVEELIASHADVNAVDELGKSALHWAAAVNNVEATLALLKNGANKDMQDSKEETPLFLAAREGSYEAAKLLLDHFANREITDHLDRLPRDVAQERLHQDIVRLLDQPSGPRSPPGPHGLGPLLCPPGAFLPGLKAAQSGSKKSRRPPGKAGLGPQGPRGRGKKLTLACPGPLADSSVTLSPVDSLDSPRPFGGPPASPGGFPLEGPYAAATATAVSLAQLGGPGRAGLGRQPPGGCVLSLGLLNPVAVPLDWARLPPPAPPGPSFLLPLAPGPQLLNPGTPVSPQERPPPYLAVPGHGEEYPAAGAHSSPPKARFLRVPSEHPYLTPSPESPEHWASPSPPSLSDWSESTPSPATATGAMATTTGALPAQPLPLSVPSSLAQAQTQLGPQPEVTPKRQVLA

[10] = probe aEGFR binding to arrayed compounds – biochemical, biotinylated probe, 635/667 nm fluorescence, primary screen (AID 1097); details: small-molecule microarray, higher = more signal;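 also: probe is a biotinylated anti-EGFR antibody binding compounds printed on slides; score combines fluorescence near 667 nm and signal to noise of each spot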
[11] = tested on: Plasmodium falciparum Sir2 (PF13_0152, Sir2A); experiment: Plasmodium falciparum Sir2A binding compounds – biochemical, small-molecule microarray, 635 nm fluorescence, primary screen (AID 1098); details: fluorescence 635 nm, higher = more signal;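 also: score merges spot fluorescence intensity with its signal-to-noise ratio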
[12] = probe aDKK1 binding to arrayed compounds – biochemical, biotinylated probe, 635/667 nm fluorescence, primary screen (AID 1099); details: small-molecule microarray, higher = more signal;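 also: score merges 667nm spot fluorescence with signal to noise across triplicate slides; reference of the scale not given here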
[13] = probe aCHRDL2 binding to arrayed compounds – biochemical, biotinylated probe, 635/667 nm fluorescence, primary screen (AID 1100); details: small-molecule microarray, higher = more signal
[14] = change in splice reporter luminescence, either direction, cell-based, HEK293, spliceosome inhibition project, primary screen (AID 1101); details: HEK293 splicing luciferase reporter, 24 h, higher = more signal, called active from +8 up or from −8 down;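 also: HEK293 cells carrying a splicing-competent luciferase reporter gene; test concentration not given here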
[15] = target: Fibroblast growth factor 10 (Homo sapiens) (UniProt O15520); experiment: compounds binding fibroblast growth factor 10 – biochemical, small-molecule microarray, 635 nm fluorescence, primary screen (AID 1102); details: FGF10 binding, fluorescence 635 nm, higher = more signal
Chain of Fibroblast growth factor 10 (Homo sapiens) (O15520 whole entry, looked up): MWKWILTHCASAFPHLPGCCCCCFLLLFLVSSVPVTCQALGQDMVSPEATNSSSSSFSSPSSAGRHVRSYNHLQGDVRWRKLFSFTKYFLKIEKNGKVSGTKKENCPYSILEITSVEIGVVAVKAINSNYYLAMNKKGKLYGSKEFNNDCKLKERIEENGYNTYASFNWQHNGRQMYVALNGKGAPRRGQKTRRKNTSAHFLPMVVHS

[16] = tested on: glycogen synthase kinase-3 (GSK3A per assay name; protocol says GSK3B); experiment: compounds binding glycogen synthase kinase-3 – biochemical, small-molecule microarray, 635 nm fluorescence, GSK3A, primary screen (AID 1103); details: fluorescence 635 nm, higher = more signal; also: the record names both GSK3A and GSK3B
[17] = target: Epidermal growth factor receptor (Homo sapiens) (UniProt P00533); experiment: compounds binding epidermal growth factor receptor – biochemical, small-molecule microarray, 635 nm fluorescence, primary screen (AID 1104); details: EGFR binding, higher = more signal;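 also: score merges 667 nm emission intensity with spot signal to noise over triplicate slides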
Chain of Epidermal growth factor receptor (Homo sapiens) (P00533 whole entry, looked up): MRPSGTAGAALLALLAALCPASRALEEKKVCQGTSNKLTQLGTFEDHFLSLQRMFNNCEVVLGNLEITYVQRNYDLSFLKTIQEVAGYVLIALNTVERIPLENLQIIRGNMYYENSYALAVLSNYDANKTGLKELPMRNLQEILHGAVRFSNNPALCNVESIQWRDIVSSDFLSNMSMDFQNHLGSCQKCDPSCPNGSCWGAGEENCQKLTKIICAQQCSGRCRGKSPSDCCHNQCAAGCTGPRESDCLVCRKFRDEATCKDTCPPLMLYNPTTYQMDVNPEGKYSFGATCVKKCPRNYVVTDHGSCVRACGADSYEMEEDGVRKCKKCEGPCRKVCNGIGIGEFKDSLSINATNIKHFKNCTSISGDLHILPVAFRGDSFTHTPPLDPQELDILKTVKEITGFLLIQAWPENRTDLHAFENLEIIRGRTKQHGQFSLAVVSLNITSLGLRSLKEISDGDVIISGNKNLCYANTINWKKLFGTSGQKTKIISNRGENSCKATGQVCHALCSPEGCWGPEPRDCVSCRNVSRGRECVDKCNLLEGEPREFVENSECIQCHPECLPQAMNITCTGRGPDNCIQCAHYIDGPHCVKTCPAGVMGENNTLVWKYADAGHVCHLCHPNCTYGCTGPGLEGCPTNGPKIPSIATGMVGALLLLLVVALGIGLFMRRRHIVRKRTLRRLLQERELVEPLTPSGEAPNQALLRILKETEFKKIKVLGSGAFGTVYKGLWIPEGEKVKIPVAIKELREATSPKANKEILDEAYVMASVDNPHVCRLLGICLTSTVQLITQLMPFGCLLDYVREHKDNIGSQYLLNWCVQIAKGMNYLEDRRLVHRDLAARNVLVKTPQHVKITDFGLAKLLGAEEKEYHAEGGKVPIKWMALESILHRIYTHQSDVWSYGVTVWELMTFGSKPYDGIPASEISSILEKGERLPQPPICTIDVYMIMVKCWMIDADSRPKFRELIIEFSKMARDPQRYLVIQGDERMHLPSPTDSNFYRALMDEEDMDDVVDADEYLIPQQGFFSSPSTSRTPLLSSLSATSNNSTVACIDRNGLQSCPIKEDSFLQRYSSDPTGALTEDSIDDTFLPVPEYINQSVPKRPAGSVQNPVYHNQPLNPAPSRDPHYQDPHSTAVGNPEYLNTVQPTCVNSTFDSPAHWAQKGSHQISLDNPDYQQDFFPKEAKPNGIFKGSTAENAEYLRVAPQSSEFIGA

[18] = target: Follistatin-related protein 3 (Homo sapiens) (UniProt O95633); experiment: compounds binding follistatin-related protein 3 – biochemical, small-molecule microarray, 635 nm fluorescence, primary screen (AID 1105); details: FSTL3 binding, higher = more signal;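 also: score merges emission near 667 nm and signal to noise per printed spot across three slides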
Chain of Follistatin-related protein 3 (Homo sapiens) (O95633 whole entry, looked up): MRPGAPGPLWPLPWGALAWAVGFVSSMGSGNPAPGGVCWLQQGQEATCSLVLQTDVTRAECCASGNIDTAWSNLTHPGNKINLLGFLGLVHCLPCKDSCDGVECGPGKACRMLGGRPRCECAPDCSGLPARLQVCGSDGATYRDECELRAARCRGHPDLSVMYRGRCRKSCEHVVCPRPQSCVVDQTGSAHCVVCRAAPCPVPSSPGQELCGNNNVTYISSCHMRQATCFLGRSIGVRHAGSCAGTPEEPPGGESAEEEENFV

[19] = target: Dickkopf-related protein 1 (Homo sapiens) (UniProt O94907); experiment: small molecules binding DKK1 protein – biochemical, small-molecule microarray, 635 nm fluorescence scan, primary screen (AID 1106); details: higher = more signal;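 also: score merges emission near 667 nm with signal to noise over three replicate slides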
Chain of Dickkopf-related protein 1 (Homo sapiens) (O94907 whole entry, looked up): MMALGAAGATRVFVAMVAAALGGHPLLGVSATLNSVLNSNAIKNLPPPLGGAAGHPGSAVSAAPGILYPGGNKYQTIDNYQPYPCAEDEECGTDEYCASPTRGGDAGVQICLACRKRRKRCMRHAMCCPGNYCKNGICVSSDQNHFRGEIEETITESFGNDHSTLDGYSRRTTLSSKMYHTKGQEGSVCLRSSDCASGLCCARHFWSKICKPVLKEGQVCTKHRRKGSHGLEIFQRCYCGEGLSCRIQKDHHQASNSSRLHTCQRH

[20] = tested on: Inhibin beta A chain (activin A); experiment: small molecules binding activin A – biochemical, small-molecule microarray, 635 nm fluorescence scan, primary screen (AID 1107); details: INHBA, higher = more signal;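 also: mouse activin A protein probed at 4.33 µg/mL on printed slides; score merges bound-protein fluorescence near 667 nm with spot signal-to-noise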

Row | SMILES | composite z-score [1] | z-score [2] | z-score [3] | z-score [4] | composite z-score [5] | z-score [6] | composite z-score [7] | composite z-score [8] | composite z-score [9] | composite z-score [10] | composite z-score [11] | composite z-score [12] | composite z-score [13] | z-score [14] | composite z-score [15] | composite z-score [16] | composite z-score [17] | composite z-score [18] | composite z-score [19] | composite z-score [20]
1 | CN(C)CCCNC(=O)[C@@H]1c2ccccc2C(=O)N(Cc2ccccc2C(F)(F)F)[C@H]1c1ccc(CO)cc1 | 0.986 | 0.0389 (inactive) | -1.28 (inactive) | -0.461 (inactive) | 0.767 | 1.53 (inactive) | 0.0518 | -0.396 | -0.704 | -0.213 | -0.722 | 0.908 | 0.706 | 0.0896 (inactive) | -0.728 | 0.355 | -0.899 | -0.58 | -0.759 | 0.764
2 | O=C1O[C@H](c2ccccc2)[C@H](c2ccccc2)N2[C@H]1[C@@H](C(=O)N1CCN(c3ncccn3)CC1)[C@]1(C(=O)Nc3ccc(C#CCCO)cc31)[C@H]2c1ccc(O)cc1 | 0.738 | 0.515 (inactive) | -0.443 (inactive) | 1.18 (inactive) | 2.92 | -0.778 (inactive) | -0.0784 | 0.283 | 0.504 | -0.004 | 0.772 | -0.238 | 0.422 | -0.057 (inactive) | 1.06 | -0.906 | 0.397 | 0.0936 | 0.359 | -0.0667
3 | [N-]=[N+]=Nc1ccccc1[C@@H]1OC(c2ccc(OCCCO)cc2)=N[C@]1(Cc1ccccc1)C(=O)NCCN1CCOCC1 | 0.547 | -0.312 (inactive) | -1.36 (inactive) | 0.152 (inactive) | 3.51 | 0.382 (inactive) | 0.0787 | 0.762 | 1.09 | -0.0106 | 0.669 | 0.652 | 0.825 | -0.299 (inactive) | 1.1 | 0.774 | -0.04 | 0.952 | -0.326 | 0.33
4 | COC(=O)[C@@]1(Cc2ccccc2)[C@H]2c3cc(C(=O)N4CCCC4)n(Cc4ccc(OC)c(OC)c4)c3C[C@H]2CN1C(=O)c1ccccc1 | 0.632 | 0.49 (inactive) | 1.06 (inactive) | 1.45 (inactive) | 3.5 | -0.0046 (inactive) | 0.666 | 0.0245 | 1.14 | 0.403 | 0.491 | 1.14 | 1.2 | -2.9 (inactive) | 0.971 | 1.06 | 0.122 | 0.985 | -0.823 | 0.763
5 | COc1ccc([Si](C)(C)[C@H]2[C@H](CC(=O)N3Cc4ccccc4C[C@H]3CO)O[C@@]3(C(=O)N(C)c4c(Br)cc(C)cc43)[C@@H]2C)cc1 | 1.54 | 0.344 (inactive) | 0.788 (inactive) | 5.53 (inactive) | 0.986 | -0.498 (inactive) | -0.0631 | 1.42 | 1.09 | -0.0828 | 0.842 | -0.149 | -0.246 | -1.97 (inactive) | 1.19 | 0.332 | 0.552 | 1.09 | 0.474 | 0.96
6 | COC(=O)C1=CC(CCCO)=CC(c2cccs2)N(Cc2cc3c(cc2Br)OCO3)C=C1C(=O)OC (stereo not given) | 1.56 | 0.74 (inactive) | -0.997 (inactive) | 0.132 (inactive) | 3.17 | 0.923 (inactive) | 0.109 | 0.404 | 1.12 | 0.236 | 1.53 | 0.718 | 0.628 | -0.478 (inactive) | 1.17 | 1.3 | 0.511 | 0.908 | 0.166 | 1.01
7 | COC(=O)C(CC#Cc1ccc2c(c1)[C@]1(C(=O)N2)[C@H](c2ccc(OCCO)cc2)N2[C@H](c3ccccc3)[C@H](c3ccccc3)OC(=O)[C@H]2[C@@H]1C(=O)N1CCCCCCC1)C(=O)OC | 1.54 | 1.37 (inactive) | 0.736 (inactive) | 2.56 (inactive) | 3.95 | -0.611 (inactive) | 1.54 | 1.84 | 1.03 | 1.17 | 1.8 | 2.65 | 1.3 | 0.191 (inactive) | 1.18 | 1.37 | 1.64 | 1.63 | 2.14 | 1.64
8 | C=C(CCCC)/C(=C/C[C@@H](OC(C)=O)c1ccc(CO)o1)c1cnc2ccccc2c1 | 1.54 | 1.5 (inactive) | -0.57 (inactive) | 0.824 (inactive) | 1.92 | 0.688 (inactive) | -0.11 | 1.57 | 1.11 | -0.0007 | 1.08 | -0.282 | -0.428 | 0.179 (inactive) | 1.46 | 1.3 | 0.533 | 1.4 | 0.768 | 1.05
9 | COC(=O)C[C@H]1O[C@@]2(C[C@@H]1[Si](C)(C)C)C(=O)N(C)c1ccccc12 | 0.447 | -2.53 (inactive) | -2.4 (inactive) | -1.5 (inactive) | 1.2 | 1.62 (inactive) | -0.15 | 0.297 | 0.764 | 0.0747 | 0.0786 | -0.251 | -0.52 | -0.662 (inactive) | 0.955 | 0.59 | 0.559 | 0.612 | 0.525 | -1.08
10 | CCC(CC)C(O)C1C=CC2C(=O)N(c3ccccc3)C(=O)C2N1Nc1ccccc1F (stereo not given) | 0.203 | 0.175 (inactive) | 0.44 (inactive) | -0.0875 (inactive) | 3.23 | -0.636 (inactive) | 0.172 | -0.19 | 0.78 | -0.04 | 1.17 | 0.373 | 0.481 | -0.115 (inactive) | 0.412 | 0.554 | 0.0005 | 0.226 | -0.445 | 0.704
